These results are taken from PubChem BioAssay (NCATS).

Records with an inconclusive call do not appear. Values without a mark were called inactive. Activity calls are given as the source filed them. Calls follow the shape of the dose curve; as a rule, active = well fitted cell-killing curve with a large enough effect; inconclusive = small, poorly fitted or top-dose-only effect, or effect the other way; inactive = no such curve, though single readings can be large or run the other way.

One may read the viability as a read-out of living cells in per cent, often relative to untreated cells.

Test [1] in a line: Quantitative High-Throughput drug screen in 47 multiple myeloma cell lines against the NCATS MIPE library collection: MM1R_ATCC cell viability assay (AID 1918981). Also: nearly all actives have a fitted effect of over 35% in size. In outline: (§1)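 500 cells/well; MIPE 4.0 drugs pin-transferred; 48 h, 37C, 5% CO2. CellTiter-Glo, 5 min RT, luminescence. Controls: DMSO 100%, media 0%.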
Test [2] in a line: Quantitative High-Throughput drug screen in 47 multiple myeloma cell lines against the NCATS MIPE library collection: LP1_DSMZ cell viability assay (AID 1918982). Also: nearly all actives have a fitted effect of over 35% in size. In outline:
as §1

The nature of test [3]: Quantitative High-Throughput drug screen in 47 multiple myeloma cell lines against the NCATS MIPE library collection: KMS34_JCRB cell viability assay (AID 1918985). Also: nearly all actives have a fitted effect of over 40% in size. In outline:
as §1

Test [4] is described as follows: Quantitative High-Throughput drug screen in 47 multiple myeloma cell lines against the NCATS MIPE library collection: OCIMY7_PLB cell viability assay (AID 1918987). Also: nearly all actives have a fitted effect of over 65% in size. In outline:
as §1

Test [5] in a line: Quantitative High-Throughput drug screen in 47 multiple myeloma cell lines against the NCATS MIPE library collection: OCIMY5_PLB cell viability assay (AID 1918988). Also: nearly all actives have a fitted effect of over 65% in size. In outline:
as §1

Test [6] in a line: Quantitative High-Throughput drug screen in 47 multiple myeloma cell lines against the NCATS MIPE library collection: OPM1_PLB cell viability assay (AID 1918989). Also: nearly all actives have a fitted effect of over 40% in size. In outline:
as §1

Test [7] in a line: Quantitative High-Throughput drug screen in 47 multiple myeloma cell lines against the NCATS MIPE library collection: KMS28PE_JCRB cell viability assay (AID 1918983). Also: nearly all actives have a fitted effect of over 35% in size. In outline:
as §1

The nature of test [8]: Quantitative High-Throughput drug screen in 47 multiple myeloma cell lines against the NCATS MIPE library collection: L363_DSMZ cell viability assay (AID 1918984). Also: nearly all actives have a fitted effect of over 40% in size. In outline:
as §1

Test [9] is described as follows: Quantitative High-Throughput drug screen in 47 multiple myeloma cell lines against the NCATS MIPE library collection: SKMM1_PLB cell viability assay (AID 1919863). Also: nearly all actives have a fitted effect of over 35% in size. As to viability: series mostly up to about 46 µM. The settings on record: SKMM1 myeloma viability, CellTiter-Glo ATP, 48 h; viability: hits give low values. In outline:
as §1
Background: Cellular ATP, detected with luciferase, serves as a proxy for viable cell number.

A short description of test [10]: Quantitative High-Throughput drug screen in 47 multiple myeloma cell lines against the NCATS MIPE library collection: U266_ATCC cell viability assay (AID 1919864). Also: nearly all actives have a fitted effect of over 35% in size. In outline: as §1
Potency is read from the fitted curve at half-maximal effect.

For the molecule `Clc1ccc2ncc(-c3cccc(NC4CNC4)n3)n2c1`, the Potency in [1] was 16.6 µM (active); in [2] it was 16.6 µM (active); in test [3], 8330 nM (active); in [4], 14.8 µM (active); in test [5], 23.5 µM (active); in test [6], 14.8 µM (active).

With `CCC(=C(c1ccccc1)c1ccc(OCCN(C)C)cc1)c1ccccc1`, the Potency was 23.5 µM (active) in test [1]; 18.7 µM (active) in test [7]; 20.9 µM (active) in test [8]; 20.9 µM (active) in test [4]; 29.6 µM (active) in test [5]; 20.9 µM (active) in [6]. The Potency in test [9] was 20.9 µM (active). For the same molecule, the Potency result in [3] was “inactive”.

As to `COc1cc2nccc(Oc3ccc(NC(=O)C4(C(=O)Nc5ccc(F)cc5)CC4)cc3)c2cc1OC`, the Potency in test [1] is 1.87 µM (active); in test [2] it was 20.9 µM (active); in test [3], 14800 nM (active); in test [4] it was 18.7 µM (active); in [5] it was 18.7 µM (active); in test [6], 23.5 µM (active). The Potency in [9] was 16.6 µM (active); in test [10], 20.9 µM (active).

Turning to `COc1cc2c(cc1-c1c(C)noc1C)ncc1[nH]c(=O)n([C@H](C)c3ccccn3)c12`, the Potency in test [1] was 3.32 µM (active); in test [2] it was 0.372 µM (active); in [3], 469 nM (active); in test [4], 18.7 µM (active); in [5], 1.05 µM (active); in test [6], 1.48 µM (active). Besides, the Potency in test [9] was 0.743 µM (active); in test [10], 18.7 µM (active).

Consider `O=C(C=Cc1c(C(=O)O)[nH]c2cc(Cl)cc(Cl)c12)Nc1ccccc1`, for which the Potency result in test [1], in test [2], in test [7], in test [4], in test [5] and in test [6] was “inactive” each time. In addition, the viability in test [9] was 114%.

On to `COc1ccc(OC)c(-c2nnc3ccc(-c4ccc(OC)c(O[C@@H]5CCOC5)c4)nn23)c1`, for which the Potency in [1] was 8.33 µM (active); in [2], 14.8 µM (active); in test [7], 14.8 µM (active); in test [5], 16.6 µM (active); in test [6] it was 8.33 µM (active); in test [9], 18.7 µM (active). Besides, the Potency in [10] is 7.43 µM (active).

Take `CC1(C)OC2=C(C(=O)c3ccccc3C2=O)[C@H](NCc2ccccc2)[C@H]1O`: the Potency was 4.18 µM (active) in test [1]; 4.69 µM (active) in test [2]; 4180 nM (active) in test [3]; 1.32 µM (active) in test [4]; 3.32 µM (active) in test [5]; 7.43 µM (active) in test [9]. Moreover, in test [10], the Potency was 2.64 µM (active).

`COc1ccc2c(OCc3nnc4ccc(-c5ccccc5)nn34)ccnc2c1`: the Potency entry in test [1], in test [2], in [3] and in test [10] was “inactive” in each case.

For `Cc1ccc(NC(=O)C2(c3ccc4c(c3)OC(F)(F)O4)CC2)nc1-c1cccc(C(=O)O)c1`, the Potency in test [1] was 0.059 µM (active); in test [2], 0.0662 µM (active); in [3], 93.5 nM (active); in test [4], 0.132 µM (active); in test [5], 0.0469 µM (active); in test [9] it was 0.0743 µM (active).

Turning to `O=C(Nc1cn[nH]c1-c1nc2ccc(CN3CCOCC3)cc2[nH]1)NC1CC1`, the Potency in [1] is 2.96 µM (active); in test [7] it was 7.43 µM (active); in test [3] it was 418 nM (active); in test [4], 0.332 µM (active); in test [5], 4.18 µM (active); in test [6], 1.66 µM (active). Moreover, the Potency in [9] was 10.5 µM (active).

On to `CNC(=O)c1ccccc1Nc1nc(Nc2ccc(N3CCOCC3)cc2OC)ncc1Cl`, for which the Potency in test [1] was 0.833 µM (active); in [7], 0.935 µM (active); in test [8], 0.132 µM (active); in test [3], 935 nM (active); in [4] it was 0.332 µM (active); in [5], 1.32 µM (active). Also, the Potency in test [10] is 13.2 µM (active).

On to `Cc1nc(Nc2n[nH]c3c2CN(C(=O)N[C@H](CN(C)C)c2ccccc2)C3(C)C)c2sccc2n1`, for which the Potency in test [1] is 1.05 µM (active); in [7], 0.418 µM (active); in test [3], 469 nM (active); in [4] it was 0.209 µM (active); in test [5] it was 0.662 µM (active); in [6], 0.469 µM (active). Also, in test [9], the Potency is 0.743 µM (active).

As for `NC1(Cc2ccc(Cl)cc2)CCN(c2ncnc3[nH]ccc23)CC1`, the Potency in test [1] was 5.9 µM (active); in test [7], 5.26 µM (active); in test [8], 1.87 µM (active); in [3], 7430 nM (active); in test [4], 5.9 µM (active); in test [5] it was 9.35 µM (active). Also, the figures for the Potency in [6], in test [9] and in test [10] were 1.48 µM (active), 18.7 µM (active) and 20.9 µM (active), respectively.
